Source: the antibiotic and cytotoxicity screens of Wong et al. (2023)
Among all 39,000 compounds or so, about 3,300 (8.5%) were called active. The sample as a whole holds a higher share of actives than the screen did.

The compounds below were run on HepG2 (assay: cytotoxicity call (relative viability < 0.9)). Conditions: 10 µM.

Row | Compound | cytotoxicity call
1 | C[C@H](CO)N1C[C@H](C)[C@@H](CN(C)S(=O)(=O)c2cn(C)cn2)Oc2ccc(NS(=O)(=O)c3cn(C)cn3)cc2CC1=O | inactive
2 | C[C@H](CO)N1C[C@H](C)[C@@H](CN(C)Cc2ccncc2)Oc2c(NC(=O)c3cnccn3)cccc2C1=O | inactive
3 | C[C@H]1CN([C@@H](C)CO)C(=O)c2cccc(NC(=O)c3nc4ccccc4s3)c2O[C@H]1CN(C)Cc1ccc(Oc2ccccc2)cc1 | active
4 | COCC(=O)Nc1ccc2c(c1)C(=O)N(C)[C@@H]1CC[C@H](CC(=O)NC3Cc4ccccc4C3)O[C@H]1CO2 | inactive
5 | C[C@H]1CN([C@@H](C)CO)S(=O)(=O)c2ccc(C#Cc3ccncc3)cc2O[C@@H]1CN(C)C(=O)c1ccncc1 | active
6 | O=C(C[C@@H]1CC[C@@H]2[C@H](COC[C@H](O)CN2C(=O)Nc2ccc(Cl)cc2)O1)NC1Cc2ccccc2C1 | inactive
7 | C[C@H](CO)N1C[C@H](C)[C@@H](CN(C)Cc2ccc(C(F)(F)F)cc2)Oc2ccc(NC(=O)Nc3ccccc3)cc2CC1=O | inactive
8 | C[C@@H]1CN([C@@H](C)CO)S(=O)(=O)c2ccc(C#Cc3cccnc3)cc2O[C@@H]1CN(C)C(=O)Nc1ccc2c(c1)OCO2 | inactive
9 | CO[C@H]1CN(C)C(=O)c2ccc(NC(=O)C3CCOCC3)cc2OC[C@@H](C)N(Cc2cccnc2)C[C@H]1C | inactive
10 | C[C@H](CO)N1C[C@H](C)[C@@H](CN(C)Cc2ccc(Cl)c(Cl)c2)OCCCC[C@H](C)Oc2ccc(NS(=O)(=O)c3cccs3)cc2C1=O | inactive
11 | Cc1noc(C)c1NC(=O)N(C)C[C@@H]1Oc2c(NC(=O)Nc3ccc(C(F)(F)F)cc3)cccc2C(=O)N([C@H](C)CO)C[C@H]1C | inactive
12 | C[C@H]1CN([C@@H](C)CO)C(=O)c2cc(NC(=O)Nc3ccc(F)cc3)ccc2O[C@H]1CN(C)Cc1ccc(Oc2ccccc2)cc1 | inactive
13 | C[C@@H]1CN([C@H](C)CO)C(=O)c2cc(NC(=O)Nc3ccc(C(F)(F)F)cc3)ccc2O[C@@H](C)CCCCO[C@@H]1CN(C)CC1CCCCC1 | active
14 | C[C@@H]1CN([C@H](C)CO)C(=O)c2cccc(NC(=O)Nc3cccc4ccccc34)c2O[C@@H]1CN(C)C(=O)Nc1ccc(C(F)(F)F)cc1 | active
15 | Cc1ccc(S(=O)(=O)Nc2ccc3c(c2)C(=O)N([C@H](C)CO)C[C@@H](C)[C@@H](CN(C)S(=O)(=O)c2ccc(Cl)cc2)OCCCC[C@@H](C)O3)cc1 | inactive
16 | O=C(O[C@@H]1Cc2c(O)cc(O)cc2O[C@@H]1c1cc(O)c(O)c(O)c1-c1c([C@H]2Oc3cc(O)cc(O)c3C[C@H]2O)cc(O)c(O)c1O)c1cc(O)c(O)c(O)c1 | inactive
17 | COc1cccc([C@@H](NC(=O)C2CCN(Cc3ccc(Oc4ccccc4)cc3)CC2)c2ccccn2)c1 | inactive
18 | C[C@@H]1CN([C@H](C)CO)C(=O)Cc2cc(NC(=O)Cc3ccccc3)ccc2O[C@@H]1CN(C)Cc1ccc(-c2ccccc2)cc1 | active

Row | Compound | cytotoxicity call
19 | C[C@@H]1CCCCO[C@@H](CN(C)Cc2ccc(C(F)(F)F)cc2)[C@@H](C)CN([C@H](C)CO)C(=O)c2cc(NC(=O)Nc3ccc(C(F)(F)F)cc3)ccc2O1 | inactive
20 | COc1ccccc1CNC(=O)C[C@H]1CC[C@H]2[C@@H](COC[C@H](O)CN2C(=O)Nc2ccc(F)cc2)O1 | active
21 | CCOC(=O)CCCCCC(=O)Nc1ccc2c(c1)C(=O)N([C@H](C)CO)C[C@@H](C)[C@@H](CN(C)S(=O)(=O)c1ccc(Cl)cc1)OCCCC[C@H](C)O2 | inactive
22 | CC(C)NCCCC[C@H](NC(=O)[C@H]1CCC(=O)N[C@@H](Cc2ccccc2)C(=O)N[C@H](Cc2ccc(O)cc2)C(=O)N[C@@H](CCCCNC(C)C)C(=O)N[C@H](CCCN=C(N)N)C(=O)N[C@@H](Cc2ccc3ccccc3c2)C(=O)NCC(=O)N1)C(N)=O | inactive
23 | Cc1ccc(S(=O)(=O)n2cc([C@H]3CC(=O)N(C(=O)OCc4ccccc4)[C@H]3C(=O)Nc3cccc4cccnc34)c3ccccc32)cc1 | inactive
24 | C[C@@H]1CN([C@H](C)CO)C(=O)Cc2cc(NC(=O)CCCCCC(=O)Nc3ccccc3N)ccc2O[C@H]1CN(C)Cc1ccc(Cl)c(Cl)c1 | inactive
25 | C[C@@H]1CN([C@@H](C)CO)S(=O)(=O)c2ccc(C#CC3(O)CCCC3)cc2O[C@H]1CN(C)C(=O)Cc1ccncc1 | inactive
26 | Cc1ccc(S(=O)(=O)N(C)C[C@@H]2Oc3ccc(NC(=O)NC(C)C)cc3C(=O)N([C@H](C)CO)C[C@@H]2C)cc1 | inactive
27 | C[C@H](CO)N1C[C@H](C)[C@@H](CN(C)Cc2ccncc2)Oc2c(NC(=O)c3ccncc3)cccc2C1=O | inactive
28 | COc1ccc(NC(=O)N(C)C[C@H]2OCCCC[C@H](C)Oc3ccc(NC(=O)C4CCCCC4)cc3C(=O)N([C@H](C)CO)C[C@@H]2C)cc1 | inactive
29 | COc1cccc(NC(=O)N(C)C[C@@H]2Oc3cc(C#CC4(O)CCCC4)ccc3S(=O)(=O)N([C@@H](C)CO)C[C@H]2C)c1 | inactive
30 | C[C@@H]1CN([C@H](C)CO)S(=O)(=O)c2ccc(-c3ccc(F)cc3)cc2O[C@@H]1CN(C)C(=O)C1CCOCC1 | inactive
31 | C=C[C@H]1[C@H](O[C@H]2O[C@@H](CO)[C@@H](O)[C@@H](O)[C@@H]2O)OC=C(C(=O)OC)[C@H]1CCOC(=O)c1cc(O)c(O)c(O)c1 | inactive
32 | C[C@@H]1CCCCO[C@H](CN(C)Cc2ccc(C(=O)O)cc2)[C@@H](C)CN([C@H](C)CO)C(=O)c2cc(NC(=O)Nc3ccc(F)cc3)ccc2O1 | inactive
33 | Cc1noc(C)c1S(=O)(=O)Nc1ccc2c(c1)C(=O)N([C@H](C)CO)C[C@H](C)[C@H](CN(C)Cc1ccc3c(c1)OCO3)O2 | inactive
34 | COc1ccc([Si](C)(C)[C@@H]2[C@@H](CCn3cc(CCO)nn3)O[C@]3(C(=O)N(C)c4ccccc43)[C@H]2C)cc1 | inactive
35 | C[C@@H]1CN([C@@H](C)CO)C(=O)c2cc(NC(=O)Nc3cccc4ccccc34)ccc2O[C@@H]1CN(C)Cc1ccc(C(F)(F)F)cc1 | active
36 | COCCNC(=O)C[C@H]1CC[C@@H]2[C@H](COC[C@H](O)CN2C(=O)Nc2ccccc2OC)O1 | active
